Compound activity as filed in PubChem.
The sample as a whole holds a higher share of hits than the screen did.
Caspase-7 inhib: qHTS Assay for Allosteric/Competitive Inhibitors of Caspase-7; recombinant caspase-7, Ac-DEVD-AFC fluorescence rate; AID 889, 2007; actives 0.02% (n = 75,000); P55210; Potency, µM (highest dose often 57.5 µM), inactives show at the top dose activity change, negative = inhibition, most hits filed as inhibitors; active = well fitted inhibition curve with a large enough effect in the main read-out, with a control signal flat, not every such curve was filed as active; inconclusive = small, poorly fitted or top-dose-only effect, or a change in a side signal; note: % of control where 0% means no effect
Target sequence (P55210 24-198 limits assumed): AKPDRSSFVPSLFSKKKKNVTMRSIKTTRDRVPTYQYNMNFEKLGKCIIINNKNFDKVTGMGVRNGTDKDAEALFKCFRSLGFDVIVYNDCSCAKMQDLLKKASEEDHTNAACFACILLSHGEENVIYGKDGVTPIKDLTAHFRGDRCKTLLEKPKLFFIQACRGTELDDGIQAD
Target sequence (P55210 207-303 limits assumed): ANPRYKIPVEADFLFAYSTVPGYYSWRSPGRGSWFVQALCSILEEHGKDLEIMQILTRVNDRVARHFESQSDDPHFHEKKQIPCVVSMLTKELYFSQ
Casp1 inh: qHTS Assay for Allosteric/Competitive Inhibitors of Caspase-1 | P29466 | Caspase-1 enzyme, Ac-WEHD-AFC fluorogenic rate | Potency, µM (titrated, usually from 57.5 µM), for inactives: at the highest dose activity change, negative = inhibition, hits mostly inhibitors | actives 0.03% (n = 75,000);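 note: plate controls were vehicle for no effect and no substrate for full effect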
Target sequence (P29466 120-297 limits assumed): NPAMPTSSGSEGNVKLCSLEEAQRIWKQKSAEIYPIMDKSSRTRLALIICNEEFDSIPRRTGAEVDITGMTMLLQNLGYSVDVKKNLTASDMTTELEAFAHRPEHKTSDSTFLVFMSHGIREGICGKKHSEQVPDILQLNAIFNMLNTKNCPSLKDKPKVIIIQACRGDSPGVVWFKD
Target sequence (P29466 317-404 limits assumed): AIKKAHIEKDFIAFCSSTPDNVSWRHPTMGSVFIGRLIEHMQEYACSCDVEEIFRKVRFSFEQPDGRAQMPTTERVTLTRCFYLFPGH
ALOX15 inhib: qHTS Assay for Inhibitors of 15-hLO (15-human lipoxygenase). Polyunsaturated fatty acid lipoxygenase ALOX15 (Homo sapiens), P16050. purified 15hLO-1, xylenol orange hydroperoxide absorbance. Potency, µM (titrated, usually from 57.1 µM), without a hit: at the top dose activity change, negative = inhibition, hits mostly inhibitors. actives 1.4% (n = 74,000). AID 887, 2007; note: % is set by controls: 0 for no effect and ±100 for the full control effect; nearly all actives have a fitted effect of over 55% in size
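Purified human 15hLO-1 (40 nM final) in 25 mM Hepes pH 7.5, 0.01% Triton X-100 was preincubated with compound 15 min at room temperature, then reacted 6 min with 50 uM arachidonic acid; hydroperoxide detected by Fe-XO, 573/405 nm absorbance ratio.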
UbGFP stabilizer: Ubiquitin-GFP Assay. Ubiquitin-GFP reporter cells, proteasome inhibition, GFP fluorescence; response scale: untreated = 0%, 10 µM MG-132 = 100%. Potency, µM (series often up to 45.9 µM), inactives show top-dose activation (GFP accumulation), usual class: activators. 67,000 tested, under 10 active. AID 526, 2006; active = well fitted activation curve with a large enough effect, not every such curve was filed as active; inconclusive = small, poorly fitted or top-dose-only effect, or another doubt; inactive = no such curve, though single readings can be large or run the other way
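U2OS Ub(G76V)-GFP reporter; O/N plating, 0.5% FBS; cpd 46 uM–2.9 nM, 4 h, 37 °C; GFP+ cell count, 488/515 nm; norm. to basal vs 10 uM MG-132; CRC fit.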
USP2a inh: qHTS Assay for Inhibitors of Ubiquitin-specific Protease USP2a; Ubiquitin carboxyl-terminal hydrolase 2 (Homo sapiens), O75604; USP2a enzymatic assay, qHTS inhibition; Potency, µM (titrated, usually from 38.3 µM), without a hit: at the highest dose activity change, negative = inhibition, hits mostly inhibitors; actives 0.1% (n = 60,000); AID 927, 2007; note: nearly all actives have a fitted effect of over 60% in size
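20 nM USP2 core + cpd, 30 min RT; add 20 nM Ub-PLA2/20 uM NBD C6-HPC; read Ex460/Em535 at 0 h and 2.5 h. Normalized to NEM; qHTS curve fit/classification.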
ALOX15B inhib: qHTS Assay for Inhibitors of 15-hLO-2 (15-human lipoxygenase 2); Polyunsaturated fatty acid lipoxygenase ALOX15B (Homo sapiens), O15296; purified 15hLO-2, xylenol orange hydroperoxide absorbance; Potency, µM (titrated, usually from 57.1 µM), without a hit: at the highest dose activity change, negative = inhibition, usual class: inhibitors; actives 0.56% (n = 110,000); AID 881, 2007; note: % is set by controls: 0 for no effect and ±100 for the full control effect; nearly all actives have a fitted effect of over 60% in size
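Purified human 15hLO-2 (50 nM final) preincubated with compounds 15 min at room temperature in 25 mM Hepes pH 7.5, 0.01% Triton X-100, then 45 uM arachidonic acid added for 90 min; hydroperoxide detected via ferrous/xylenol orange, 573/405 nm absorbance ratio.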
The depositor's hits bear a star; u = inconclusive; x = no result shown; [ ] = dose if it differs, or a comment. Unless noted, calls come from the whole dose curve; as a rule, active = well fitted curve in the direction sought with a large enough effect; inconclusive = small, poorly fitted or top-dose-only effect, or another doubt; inactive = no such curve, though single readings can be large; an effect the other way counts as inactive or inconclusive. Potency is the fitted concentration of half-maximal effect.

SMILES	Caspase-7 inhib	Casp1 inh	ALOX15 inhib	UbGFP stabilizer	USP2a inh	ALOX15B inhib
O=C(O)CC[C@@H](NC(=O)c1ccccc1C(=O)O)C(=O)O	0.9%	-1.8%	4.2%	-4.1%	-1.6%	6.5%
COc1ccc2ccccc2c1C1CC(=O)N2CN(C3CCCCC3)CSC2=C1C#N (configuration not stated)	-23.9%	-15.8%	u	0.0%	x	u
Cc1ccc(NC(=O)CN2C(=O)S/C(=C\c3cc(C)n(C)c3C)C2=O)cc1	x	x	x	x	x	15.8µM*
CCN1CC2=C(OC(N)=C(C#N)C2c2cccs2)/C(=C/c2cccs2)C1 (configuration not stated)	-27.0%	u	-29.9%	2.0%	22.7%	3.2%
Nc1c(C(=O)Nc2nc3ccccc3s2)sc2nc(-c3cccs3)ccc12	x	x	x	x	x	12.6µM*
Cc1ccc(S(=O)(=O)/C=C\C#N)cc1	2.7%	-0.8%	-3.3%[25.6 µM]	-1.3%	x	0.1%
Cc1cc(C)c2c(SCc3ccc(Cl)cc3Cl)nc(N)nc2n1	-3.5%[11.5 µM]	-1.9%[11.5 µM]	16.2%[11.4 µM]	0.0%[9.17 µM]	x	-1.6%[11.4 µM]
Nc1c(NCCCN2CCOCC2)c2ccccc2oc1=O	-0.7%	-4.7%	u	11.1%	3.5%	0.0%
COc1ccccc1NC(=S)NC(=O)CCCOc1ccc(Cl)cc1Cl	x	x	x	x	x	20µM*
O=C1C=CC(=O)C2=C1C1c3ccccc3C2c2ccccc21	0.1%	-0.8%	0.794µM*	x	x	2µM*
Cc1nc2nc(-c3ccco3)[nH]n2c(=O)c1Cc1ccccc1	-23.2%	u	15.8µM*	1.9%	-11.6%	12.1%[2.29 µM]
O=C1S/C(=C\c2ccc(N3CCOCC3)o2)C(=O)N1Cc1ccc(F)cc1	x	x	x	x	x	5.01µM*
CCOCCOC(=O)C1=C(C)Nc2ccc(C)cc2S1	-0.9%	-2.6%	u	-2.8%	30.5%	15.8µM*
O=C1CCCC2=C1C(c1ccco1)Nc1ccc(C(=O)c3ccccc3)cc1N2 (configuration not stated)	-24.0%	-14.9%	2.51µM*	6.0%	7.4%	-8.9%
O=C1/C(=C/c2ccc(N3CCOCC3)o2)SC(=Nc2ccccc2)N1CCc1c[nH]c2ccccc12	x	x	x	x	x	3.98µM*
N#Cc1cccc(NC(=O)Nc2cccs2)c1	u	-11.3%	u	-6.4%	28.9%	-22.0%
Cc1cn([C@H]2C[C@H](O)[C@@H](COC(N)=O)O2)c(=O)[nH]c1=O	2.3%[11.5 µM]	0.1%[11.5 µM]	-3.1%[11.4 µM]	-4.6%[9.17 µM]	x	-6.6%[11.4 µM]
NS(=O)(=O)c1ccc(NC(=O)CCC2CCCCC2)cc1	-3.5%	1.5%	-8.9%	-9.4%	x	-4.6%
O=C(Nc1ccc2ncccc2c1)Nc1ccc2ncccc2c1	1.9%[11.5 µM]	0.3%[11.5 µM]	1.1%[11.4 µM]	0.0%[9.17 µM]	x	3.8%[11.4 µM]
O=C(/C=C/c1ccccc1)NC(=S)Nc1ccc(N2CCOCC2)c(Cl)c1	x	x	x	x	x	-11.8%
O=S(=O)(NCc1ccccn1)c1cccc2cccnc12	2.1%	-1.1%	8.9%	-4.4%	x	x
CC(C)COC(=O)c1cc(-c2ccc(/C=N/n3cnnc3)o2)ccc1Cl	-2.5%	-1.9%	3.0%	0.1%	43.4%	-1.0%
O=C(Nc1nc(-c2ccccc2)cs1)c1cccs1	-3.5%	-3.6%	12.6µM*	-11.7%	5.5%	35.2%
CC1=NOC(=O)/C1=C\c1ccc(-c2cccc(Cl)c2)o1	x	x	x	x	x	2.51µM*
CC(C)OC(=O)CN1C(=O)S/C(=C/c2ccc(N3CCCCC3)o2)C1=O	x	x	x	x	x	12.6µM*
SMILES	Caspase-7 inhib	Casp1 inh	ALOX15 inhib	UbGFP stabilizer	USP2a inh	ALOX15B inhib
CCCc1cc(C(N)=O)c(NC(=O)C2CCCO2)s1 (configuration not stated)	-7.9%	-6.4%	25.1µM*	3.1%	32.0%	-21.4%
Cc1cc(O)c2c(c1O)C(=O)c1c(O)cc(C)c(O)c1C2=O	-7.0%	-1.1%	-16.6%	x	38.6%	15.4%
COc1cc2[nH]c(=S)n(C3CCCC3)c(=O)c2cc1OC	-0.8%	-5.6%	15.8µM*	-5.9%	3.2%	-16.0%
CCCCNC(=O)c1ccc(Cc2nc3ccccc3[nH]2)cc1	-2.5%	-2.0%	-8.9%	x	x	x
CC(C)c1ccc(Cn2ccc3c4c(N)nc(NC5CC5)nc4ccc32)cc1	-1.4%	0.5%	7.94µM*	0.8%	x	23.6%
CCCC(=O)NC(=S)Nc1ccccc1OC	x	x	x	x	x	-15.3%
N#CC1=C(N)SC2(CCCCC2)SC1c1ccccc1 (configuration not stated)	-1.5%	-3.0%	25.1µM*	5.0%	28.7%	u
Cc1nnc2ccc(N3CCN(C(=O)c4ccccc4)CC3)nn12	-1.4%	-1.9%	0.7%	-2.7%	x	0.3%
O=C(CCCCCCCCCCCCC1CCCC1)Nc1ccc(S(=O)(=O)c2ccc(NC(=O)CCCCCCCCCCCCC3CCCC3)cc2)cc1	-0.5%	1.6%	u	x	25.1µM*	-7.7%
CN(C)CCNC(=O)c1ccc(-n2c(=O)c(=O)[nH]c3ccccc32)cc1	-1.2%	0.6%	0.5%	x	x	x
COC(=O)[C@H](CCSC)NC(=O)Nc1cc(C)ccc1C	-1.6%	-2.0%	9.1%	0.9%	-4.1%	-1.0%
CN1CCN(c2ncc3nc(-c4cc(F)cc(F)c4)c(=O)n(CCC#N)c3n2)CC1	u	x	48.8%	-1.1%	187.3%	20µM*
Nc1nc2c(cnn2CCc2ccccc2)c2nc(-c3ccco3)nn12	-4.3%	0.0%	20µM*	x	x	-17.1%
CCC[C@@H]1O[C@@H]2C[C@@H]3[C@@H]4CCC5=CC(=O)C=C[C@@]5(C)[C@H]4[C@H](O)C[C@@]3(C)[C@@]2(C(=O)CO)O1	x	x	x	-5.0%	x	x
CCS(=O)(=O)NCc1ccc2[nH]c3c(c2c1)CCCC3	u	x	0.398µM*	0.1%	34.0%	-6.6%
C=CCN1C(=O)S/C(=C\c2ccc(N3CCOCC3)cc2C)C1=O	x	x	x	x	x	-3.2%
CC1(C)Cc2[nH]c(=S)c(C#N)cc2CO1	x	x	x	x	x	15.8µM*
CC(=O)Nc1nc(C)c(-c2csc(Nc3ccc(O)cc3)n2)s1	-2.4%	-0.2%	12.6µM*	-3.7%	u	u
Oc1ccc2c(c1)OC(c1ccc(O)c(O)c1)C(O)C2 (configuration not stated)	-3.7%	1.6%	12.6µM*	x	-6.7%	u
C[C@@H]1C(=O)O[C@H]2[C@@H](O)[C@@]34[C@H]5C[C@H](C(C)(C)C)[C@@]36[C@H](OC(=O)[C@@H]6O)O[C@@]4(C(=O)O5)[C@@]12O	x	x	x	3.9%	x	x
O=C1S/C(=C/c2ccc(N3CCOCC3)o2)C(=O)N1Cc1ccc(F)cc1	x	x	x	x	x	1.26µM*
COc1ccccc1C[C@@H](Cc1nc2ccccc2[nH]1)c1nc2ccccc2[nH]1	x	x	x	1.5%	x	x
CCCCCCCN	1.6%	-2.9%	-2.8%	x	x	-4.9%
Nc1c(NCCN2CCOCC2)c2ccccc2oc1=O	-0.4%	2.6%	1.58µM*	-4.7%	-0.9%	43.2%
